# In PubChem BioAssay (NCI):
# Several values for one entry are separate records, joined by “and”; a condition that tells them apart may be missing. Equal values may be shown once. About 83,000 compounds went through this panel and 20% of them were active in at least one assay; those are over-represented in the sample as a whole.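 Activity criterion: percent growth below 10, measured after cells in 96-well plates were exposed to a single compound concentration for 48 hours.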 Values without a mark were called inactive. Activity calls are given as the source filed them.
# Test system: HL-60(TB) leukemia
# Assay: NCI-60 one-dose screen, 48 h (100 = growth as untreated, 0 = no growth, -100 = all killed)
# Settings: 10 µM unless noted
row,Compound,growth
1,Nc1cc2ccccc2c(=O)n1NC(=O)c1ccc(I)cc1,77%
2,CC(=O)c1c2c(c3ccc4c5ccccc5ccc4n13)C(=O)c1ccccc1C2=O,94.2%
3,CC(=O)c1cccc(NC(=O)CCC(=O)NS(=O)(=O)c2ccc(C)cc2)c1,107%
4,CC(=O)Nc1cccc(-n2c(COc3ccc(I)cc3)nc3ccccc32)c1,116% and 92.8%
5,COc1c(F)ccc(C(=O)Nc2ccc3nc(NC(=O)C4CCCN(S(=O)(=O)c5ccc(C(C)(C)C)cc5)C4)sc3c2)c1F (stereo not given),66.9%
6,CCCCCCCCCCCCCCCCCCCC(=O)NCCc1c[nH]c2ccc(OC(=O)NOCCOCCOCCOCCOCCOCCOCCOCCOCCOCCOCCOCCOCCOCCOCCOCCOCCOCCOCCOCCOCCOCCOC)cc12,-38.2% (active)
7,Cc1cc(C)nc(/N=C(\N)Nc2ccc(S(=O)(=O)Nc3nc(C)cc(C)n3)cc2)n1,94.7%
8,COc1ccc2[nH]cc(-c3cc(N)n4nc(-c5c[nH]c6ccccc56)cc4n3)c2c1,-44.7% (active)
9,O=C(c1ccc(Cl)cc1)C1[C@H](c2ccc(Br)cc2)[C@@H](c2ccccc2)NC12C(=O)Nc1ccc(Br)cc12 (stereo not given in full),-42.8% (active)
10,O=C(CCN1C(=O)/C(=C/c2ccc(F)cc2)SC1=S)N1CCOCC1,86.4%
11,C/C(=N/O)c1ccc(NC(=O)CSc2nnc(-c3ccc(-c4nc5ccc(Cl)cc5[nH]4)cc3)o2)cc1,44%
12,COc1ccc2nc(Cl)c(-c3cc(-c4ccccc4)nc(N)n3)cc2c1,-37.5% (active)
13,CC(C)c1ccc(C(=O)Nc2sc3c(c2C(N)=O)CCC(=O)C3=O)cc1,96.9%
14,Cc1ccc(/C=C/C(=O)c2ccc(S(=O)(=O)NCCNc3nc(Nc4ccc(F)cc4)nc(N(C)C)n3)cc2)cc1,13.5%
15,O=C(/C=C/c1cccc(OCc2ccccc2)c1)c1nc2ccccc2[nH]1,5.75% (active)
16,Cc1ccc(C(=O)Nc2cc(-n3ccnc3)cc(C(F)(F)F)c2)cc1-n1cc(-c2cnc3cccnn23)nn1,50.5%
17,COc1ccc2[nH]cc(/C=N/Nc3cccc(Cl)n3)c2c1,23.7%
18,Cn1cc(-c2cc3nc(-c4cn(C)c5ncccc45)cc(N)n3n2)c2cc(Cl)ccc21,-66.6% (active)
19,O=C(/C=C/c1ccc(-c2ccccc2)cc1)c1nc2ccccc2n1Cc1ccc(Br)cc1,35.3%
20,CC1(C)CC[C@]2(C(=O)Nc3ccc(Br)cc3)CC[C@]3(C)C(=CCC4[C@@]5(C)C[C@@H](O)[C@H](O)[C@@](C)(CO)C5CC[C@]43C)C2C1 (stereo not given in full),-13.2% (active)

row,Compound,growth
1,Cc1oc(-c2ccccc2)nc1CN[C@@H]1C[C@@H]2C[C@H]([C@H]1C)C2(C)C,-23.7% (active)
2,CCOc1ccccc1[C@H]1C(C(=O)c2ccc(Cl)cc2)C2(N[C@@H]1c1ccccc1)C(=O)Nc1ccc(Cl)cc12 (stereo not given in full),18.2%
3,O=C(CN1CCN(c2ncnc3c2cnn3-c2ccccc2)CC1)Nc1ccc(Br)cc1,64.3%
4,COc1cccc(-c2ccnc(/N=C(\N)Nc3ccc(S(=O)(=O)Nc4nc(C)cc(C)n4)cc3)n2)c1,91.9%
5,Nc1cccc(SCc2cc3ccccc3[nH]c2=O)c1,42.2%
6,C=CC(=O)Nc1ccc(C(=O)/C=C/c2ccc(N(C)CCF)cc2)c(O)c1,-32.2% (active)
7,O=C(N/N=C/c1ccc(Cl)cc1)c1ccc(OCc2nc3ccc(Cl)cc3[nH]2)cc1,81.7%
8,COc1cccc(-c2ccc(/C=N/NC(=O)c3[nH]c4ccc(Br)cc4c3-c3ccccc3)s2)c1,-28.2% (active)
9,Cn1cc(-c2cc(N)n3nc(-c4cn(C)c5ccccc45)cc3n2)c2cc(F)ccc21,-20.1% (active)
10,CC12CC[C@@H]3[C@]4(C)COC(c5cn[nH]c5-c5ccc(Br)cc5)O[C@@H]4CC[C@@]3(C)[C@@H]1CC(C1=CCOC1=O)O2 (stereo not given in full),27.2%
11,O=C1Nc2ccc(Cl)cc2/C1=C/c1cccc(OCc2ccccc2)c1,8.8% (active)
12,NNc1ncnc2sc3c(c12)CCN(Cc1ccccc1)C3,18.8%
13,COc1ccc(N2N=C(c3ccc4c(c3)OCO4)CC2c2cccc(NC(=O)CCNS(=O)(=O)c3ccc(Cl)cc3)c2)cc1 (stereo not given),34.4%
14,N#Cc1c(NC(=O)c2ccc(C(F)(F)F)c(Cl)c2)sc2c1CCC(=O)C2,-14.4% (active)
15,CC1(c2cc3cc(Br)ccc3oc2=O)NC(=O)c2c(/C=C/C(=O)OC3CC4CCC3(C)C4(C)C)cccc2N1 (stereo not given),48.9%
16,CCCSc1nnc(-c2c(C)nc3sccn23)o1,98.3%
17,COc1ccc2[nH]c(O)c(N=Nc3nc(-c4ccc(Cl)cc4)cs3)c2c1,58%
18,N#CCc1nnc(NC(=O)c2ccc(-n3c(=O)[nH]c4ccccc4c3=O)cc2)s1,86%
19,O=C(NNC(=O)c1ccc(OCc2nc3ccc(Cl)cc3[nH]2)cc1)Nc1ccc(Cl)c(Cl)c1,103%
20,Nc1nc2c(F)c(F)c(F)c(F)c2s1,110%
